Reference: PubChem BioAssay (Tox21)
Results filed as inconclusive are left out. A number with no mark means an inactive call. Calls come from the whole dose curve; as a rule, active = well fitted activation curve with a large enough effect in the repeat runs; inconclusive = weak or mixed curves; inactive = no such curve, though single readings can be large or run the other way. Non-standard residues stand in square brackets, D forms with d. Residues, ends and D or L forms follow the SMILES beside them. pGlu = O=C1CC[C@@H](C(=O)O)N1; Thz = O=C(O)[C@@H]1CSCN1

biological target: Nuclear receptor subfamily 1 group I member 2 (Homo sapiens) (UniProt O75469); assay: CYP3A4 induction through human pregnane X receptor (PXR) by small molecules, qHTS assay (AID 1346984); conditions: DPX-2 HepG2 PXR, CYP3A4-luciferin luminescence, 24 h; series mostly up to 46.1 µM; activation: at the top concentration; note: nearly all actives have a fitted effect of over 40% in size
Method in brief: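 HepG2-derived DPX-2 line carrying PXR plus a CYP3A4-promoter luciferase reporter; cells plated 5 hr, compound-exposed 24 hr at 37C. CYP3A4 activity probed with 3uM (final) Luciferin-IPA for 3hr, then luciferase read after One-Glo.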
% is set by controls: 0 for no effect and ±100 for the full control effect.

SMILES	activation
O=C1CC[C@@H](C(=O)N2CSC[C@H]2C(=O)O)N1 ([pGlu]-[Thz]-OH)	-6.09%
COc1ccc(CC2c3cc(OC)c(OC)cc3CC[N+]2(C)CCC(=O)OCCCCCOC(=O)CC[N+]2(C)CCc3cc(OC)c(OC)cc3C2Cc2ccc(OC)c(OC)c2)cc1OC (stereo not drawn)	8.88% [at 20.6 µM]
CCN(CC)CCCC(C)Nc1cc(/C=C/c2ccccc2Cl)nc2cc(Cl)ccc12 (stereo not drawn)	18.7%
CO[C@H]1O[C@@H]2O[C@@]3(C)CC[C@H]4[C@H](C)CC[C@@H]([C@H]1C)[C@@]24OO3	6.08%
CO[C@H]1C[C@@H]2CC[C@@H](C)[C@@](O)(O2)C(=O)C(=O)N2CCCC[C@H]2C(=O)O[C@H]([C@H](C)C[C@@H]2CC[C@@H](OCCO)[C@H](OC)C2)CC(=O)[C@H](C)/C=C(\C)[C@@H](O)[C@@H](OC)C(=O)[C@H](C)C[C@H](C)/C=C/C=C/C=C/1C	-19.8%
CN1c2cc(O)c(N=NC(N)=O)cc2CC1S(=O)(=O)O (stereo not drawn)	-2.48%
COc1ccc(-c2noc(CC(=O)O)c2-c2ccc(OC)cc2)cc1	4.25%
Cn1c(O)c(N=NC(N)=S)c2ccccc21	-20.3%
Nc1ncnc2c1ncn2CCOCP(=O)(O)O	-6.23%
CC(=C\c1ccccc1)/C=C1/SC(=S)N(CC(=O)O)C1=O	-1.64%
CC(CCc1ccc(O)cc1)NCC(O)c1ccc(O)cc1 (stereo not drawn)	-0.319%
C[C@H](CCCC(C)(C)O)[C@H]1CC[C@H]2[C@@H]3CC=C4C[C@@H](O)CC[C@]4(C)[C@H]3CC[C@]12C	-0.141%
Nc1nc(=O)n([C@@H]2CS[C@H](CO)O2)cc1F	-1.72%
